The results in this text go back to PubChem BioAssay (Tox21).

Results filed as inconclusive are left out. A call without a number means that no potency is given here. Activity calls are given as the source filed them. Unless noted, the call rests on the fitted dose curve; in most records, active means well fitted cell-killing curve with a large enough effect in the repeat runs; inconclusive means weak or mixed curves, or effect the other way; inactive means no such curve, though single readings can be large or run the other way.

System in one assay: not listed separately
The assay is described as follows: qHTS assay to identify small molecule agonists of the farnesoid-X-receptor (FXR) signaling pathway - cell viability counter screen (AID 743218). Further: nearly all actives have a fitted effect of over 45% in size. Particulars: FXR-bla HEK293T viability, CellTiter-Glo luminescence, 16 h; series mostly up to 62.6 µM. The method in brief:
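After 16 h at 37 C with test compounds, FXR-bla HEK 293T cells were given LiveBLAzer B/G substrate for 2 h at RT and then CellTiter-Glo; luminescence was taken after 30 min.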
As for `CCC(C)n1c(=O)[nH]c(C)c(Br)c1=O` (stereo not drawn), the Potency result was “inactive”. On the same count and under the same terms, as for `C[N+](C)=CCl`, the entry is “inactive”; as for `CCOP(=S)(OCC)Oc1cc(-c2ccccc2)on1`, “inactive”. Same read-out and setting: as for `CC(C)(C)OC(=O)c1ncn2c1[C@@H]1CCCN1C(=O)c1c(Br)cccc1-2`, the entry is “inactive”; as for `O=C(Cc1ccccc1)OCc1ccccc1`, “inactive”.

Turning to `CCOC(=O)NC(=S)Nc1ccccc1NC(=S)NC(=O)OCC`, the Potency result was “inactive”. As for `O=NN1CCN(N=O)CC1`, the Potency entry is “inactive”. On the same count and under the same terms, next, `COc1cc(OC)nc(Sc2cccc(Cl)c2C(=O)O)n1`: “inactive”; `CN1CCC(O)(c2ccc(F)cc2)C(C(=O)c2ccc(F)cc2)C1` (stereo not drawn): “inactive”; `CCCCc1ccc(O)cc1`: “inactive”. Same read-out and setting: as for `CN1C(=S)CN=C(c2ccccc2)c2cc(Cl)ccc21`, the entry is “inactive”. The same measure, in the same setting: as for `C#C[C@]1(O)C=C[C@H]2[C@@H]3CCC4=CC(=O)CC[C@@H]4[C@H]3CC[C@@]21CC`, the entry is “inactive”.

For the compound `Nc1c(Br)cc([N+](=O)[O-])cc1[N+](=O)[O-]`, the Potency result is “inactive”. Still for that read-out and setting: next, `CNC(=O)Oc1ccccc1C1OCCO1`: “inactive”; `Nc1cc(Cl)ccc1O`: “inactive”. On the same count and under the same terms, as for `O=[N+]([O-])c1ccc2c3c(cccc13)CC2`, the entry is “inactive”. Same read-out and setting: as for `BrCCCCCCBr`, the entry is “inactive”; as for `CCOc1nc(C(Cl)(Cl)Cl)ns1`, “inactive”; as for `C[C@H]1CCC[C@H](O)CCCCCc2cc(O)cc(O)c2C(=O)O1`, “inactive”. For the compound `CC(Cl)(Cl)[N+](=O)[O-]`, the Potency entry was “inactive”. The same measure, in the same setting: as for `CC1(C(=O)Nc2ccc(O)c(Cl)c2Cl)CCCCC1`, the entry is “inactive”; as for `CCNc1nc(NC(C)C)nc(OC)n1`, “inactive”.

Take `N#CC(CCc1ccc(Cl)cc1)(Cn1cncn1)c1ccccc1` (stereo not drawn): the Potency entry was “inactive”. The same measure, in the same setting: next, `CCOP(=S)(OCC)SCSP(=S)(OCC)OCC`: “inactive”; `CCCCOC(=O)c1ccccc1C(=O)O`: “inactive”. The same measure, in the same setting: as for `Nc1cnn(-c2ccccc2)c(=O)c1Cl`, the entry is “inactive”. Still for that read-out and setting: next, `CCCCOP(=O)(O)OCCCC`: “inactive”. Turning to `COP(N)(=S)Oc1ccccc1C(=O)OC(C)C` (stereo not drawn), the Potency result was “inactive”.

For the compound `CNC(=O)Oc1ccc(N(C)C)c(C)c1`, the Potency result was “inactive”.

In the next assay the target is Bile acid receptor (Homo sapiens) (UniProt Q96RI1). The assay is described as follows: qHTS assay to identify small molecule agonists of the farnesoid-X-receptor (FXR) signaling pathway (AID 743220; active means well fitted activation curve with a large enough effect in the signal ratio in the repeat runs, not every such curve was filed as active; the % refers to the signal ratio). Particulars: HEK293T FXR-UAS-bla, beta-lactamase FRET ratio, 16 h; series mostly up to 62.6 µM. A digest of the protocol: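 Beta-lactamase reporter under UAS control in GeneBLAzer FXR HEK 293T cells (5000/well) measured with LiveBLAzer FRET substrate after 2 h at room temperature. Compound exposure lasted 16 h at 37C.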
Chain of Bile acid receptor (Homo sapiens) (Q96RI1 whole entry, looked up): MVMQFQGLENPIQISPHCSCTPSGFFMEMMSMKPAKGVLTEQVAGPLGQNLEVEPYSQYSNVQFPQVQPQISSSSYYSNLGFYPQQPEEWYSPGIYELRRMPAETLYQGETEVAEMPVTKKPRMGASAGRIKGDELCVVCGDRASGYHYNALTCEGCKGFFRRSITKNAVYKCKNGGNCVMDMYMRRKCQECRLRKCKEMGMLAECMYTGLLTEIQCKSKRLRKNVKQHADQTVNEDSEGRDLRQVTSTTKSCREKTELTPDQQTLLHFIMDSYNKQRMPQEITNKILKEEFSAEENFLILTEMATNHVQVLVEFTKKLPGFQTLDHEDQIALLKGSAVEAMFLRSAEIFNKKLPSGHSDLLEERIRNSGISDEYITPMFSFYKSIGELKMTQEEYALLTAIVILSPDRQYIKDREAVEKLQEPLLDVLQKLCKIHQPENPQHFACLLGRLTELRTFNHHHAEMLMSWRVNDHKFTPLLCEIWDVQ
On to `CCC(C)n1c(=O)[nH]c(C)c(Br)c1=O` (stereo not drawn), for which the result was inactive. On the same count and under the same terms, as for `O=C(Cc1ccccc1)OCc1ccccc1`, the entry is “inactive”.

In the case of `O=NN1CCN(N=O)CC1`, the outcome was inactive. Same read-out and setting: next, `CCCCc1ccc(O)cc1`: “inactive”. On the same count and under the same terms, as for `CN1C(=S)CN=C(c2ccccc2)c2cc(Cl)ccc21`, the entry is “inactive”; as for `C1CCC(C2CCCCC2)CC1`, “inactive”; as for `CC(CC(C#N)(c1ccccc1)c1ccccc1)N(C)C` (stereo not drawn), “inactive”. On the same count and under the same terms, next, `Nc1c(Br)cc([N+](=O)[O-])cc1[N+](=O)[O-]`: “inactive”; `CNC(=O)Oc1ccccc1C1OCCO1`: “inactive”; `O=[N+]([O-])c1ccc2c3c(cccc13)CC2`: “inactive”. As for `CC(COc1ccc(Oc2ccccc2)cc1)Oc1ccccn1` (stereo not drawn), the result was inactive. On the same count and under the same terms, next, `CC1(C(=O)Nc2ccc(O)c(Cl)c2Cl)CCCCC1`: “inactive”. The same measure, in the same setting: as for `CCNc1nc(NC(C)C)nc(OC)n1`, the entry is “inactive”; as for `CCCSP(=O)(OCC)Oc1ccc(Br)cc1Cl` (stereo not drawn), “inactive”; as for `N#CC(CCc1ccc(Cl)cc1)(Cn1cncn1)c1ccccc1` (stereo not drawn), “inactive”. Still for that read-out and setting: as for `CCCCOC(=O)c1ccccc1C(=O)O`, the entry is “inactive”; as for `O=C(Nc1ccccc1)N(Cc1ccc(Cl)cc1)C1CCCC1`, “inactive”. In the case of `CCCCOP(=O)(O)OCCCC`, the outcome was inactive. On the same count and under the same terms, next, `CNC(=O)Oc1ccc(N(C)C)c(C)c1`: “inactive”.
